Laboratory results as given in PubChem BioAssay (NCATS).
Several values for one entry are separate records, joined by “and”; a condition that tells them apart may be missing. Identical values can stand only once. Results filed as inconclusive are left out. Activity calls are given as the source filed them. Unless noted, calls follow the shape of the dose curve; as a rule, active = well fitted curve in either direction with a large enough effect (not every such curve was filed as active); inconclusive = small, poorly fitted or top-dose-only effect, or another doubt; inactive = flat fitted curve, though single readings scatter.

Key:
[1] = AP1 Signaling Pathway (AID 357);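 also: ME-180 reporter cells stimulated with EGF at its EC50 level; % is scaled to controls: 0 for no effect and ±100 for the full control effect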
Outline: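 Read-out was the 460nm/530nm emission ratio (excitation 405nm) after CCF4 loading for 2.5 hours at room temperature. Cells carried an AP-1-driven beta-lactamase reporter, were stimulated with EC50 EGF plus compound for 5 hours, and AC50 values came from titrations.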

[2] = NFAT Signaling Pathway (AID 444); settings: Jurkat NFAT-bla M1, carbachol, beta-lactamase ratio, 5 h;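 also: carbachol stimulus at about its EC50 of 1 µM final; % is scaled to controls: 0 for no effect and ±100 for the full control effect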
Outline: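 Jurkat cells with NFAT-driven β-lactamase reporter and co-expressed M1 receptor, stimulated with carbachol (final 1 uM, ~EC50), compound titration, 5 h at 37 °C. CCF4 loaded 1 h at RT; 460/530 nm ratio gave %activity and AC50.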

[3] = Stat Signaling Pathway (AID 446);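 also: ME-180 cervical cancer cells given 40 pM IL-6 alongside compound; SIE-controlled beta-lactamase reporter measured as 460/530 nm FRET emission ratio; % is scaled to controls: 0 for no effect and ±100 for the full control effect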
Outline: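 Overnight-plated ME-180 cells bearing a STAT Inducible Element beta-lactamase reporter; 5 h co-exposure to compound and 40 pM IL-6; values normalized to 300 pM IL-6 and 125 nM JAK inhibitor controls.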

[4] = biological target: Glucocorticoid receptor (Homo sapiens) (UniProt P04150); assay: GR-GFP Redistribution (AID 450;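 active = compounds whose dose series gives a full or clear partial fitted curve of increased nuclear translocation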; also: potency is read from the fitted curve at half-maximal effect); settings: U2OS GR-GFP nuclear translocation, laser cytometry, 2 h
Sequence of Glucocorticoid receptor (Homo sapiens) (P04150 whole entry, looked up, the tested form may be a part): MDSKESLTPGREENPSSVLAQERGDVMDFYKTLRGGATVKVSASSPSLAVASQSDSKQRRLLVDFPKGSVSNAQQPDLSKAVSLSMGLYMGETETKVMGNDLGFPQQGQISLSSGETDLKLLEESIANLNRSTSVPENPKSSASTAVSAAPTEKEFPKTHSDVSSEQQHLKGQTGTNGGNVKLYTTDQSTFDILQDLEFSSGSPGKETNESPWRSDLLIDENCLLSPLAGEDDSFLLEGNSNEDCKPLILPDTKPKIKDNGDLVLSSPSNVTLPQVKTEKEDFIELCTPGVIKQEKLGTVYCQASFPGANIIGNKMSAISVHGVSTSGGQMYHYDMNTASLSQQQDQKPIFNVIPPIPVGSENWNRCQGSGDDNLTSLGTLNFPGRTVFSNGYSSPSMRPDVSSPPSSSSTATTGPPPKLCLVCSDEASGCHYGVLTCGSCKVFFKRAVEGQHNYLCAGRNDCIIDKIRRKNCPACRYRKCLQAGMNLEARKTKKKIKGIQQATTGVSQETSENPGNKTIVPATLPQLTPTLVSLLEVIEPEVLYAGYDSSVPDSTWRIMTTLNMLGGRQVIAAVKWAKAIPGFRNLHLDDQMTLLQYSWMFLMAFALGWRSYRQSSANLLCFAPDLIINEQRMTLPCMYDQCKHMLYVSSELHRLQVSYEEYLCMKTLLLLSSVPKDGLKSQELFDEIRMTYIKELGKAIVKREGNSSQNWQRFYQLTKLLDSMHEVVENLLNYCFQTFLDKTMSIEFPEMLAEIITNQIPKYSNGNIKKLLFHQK

[5] = biological target: Glucocorticoid receptor (Homo sapiens) (UniProt P04150); assay: GR-EFC Redistribution (AID 451; calls by dose curve; also: potency is read from the fitted curve at half-maximal effect); settings: CHO-K1 GR-EFC translocation, beta-gal luminescence, 2 h
Outline: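 CHO-K1 cells expressing nuclear EA and GR-ED fragments of b-gal; compounds titrated up to 46 uM final, 2 h at 37 C. GR nuclear translocation read as complemented b-gal luminescence after 1 h RT detection.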

[6] = biological target: Mitogen-activated protein kinase 10 (Mus musculus) (UniProt Q61831); assay: JNK3 AlphaScreen Assay (AID 530);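 also: kinase came from lysate of stimulated human HepG2 cells; signal reports phosphorylation of biotinylated GST-cJun 1-79 at Ser73 with 10 µM ATP; % is scaled to controls: 0 for no effect and ±100 for the full control effect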
Outline: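 Activity was read by AlphaScreen after JNK3-containing HepG2 lysate (cytokine pre-activated) phosphorylated biotinylated GST-cJun with 10 uM ATP at room temperature. Phospho-Ser73 cJun antibody with Protein-A acceptor beads provided detection.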

[7] = biological target: Lysosomal acid glucosylceramidase (Homo sapiens) (UniProt P04062); assay: Glucocerebrosidase-p2 (AID 348; in the data active = potency below about 10 µM; also: potency is read from the fitted curve at half-maximal effect); settings: purified GBA, blue fluorogenic substrate, 40 min
Sequence of Lysosomal acid glucosylceramidase (Homo sapiens) (P04062 whole entry, looked up): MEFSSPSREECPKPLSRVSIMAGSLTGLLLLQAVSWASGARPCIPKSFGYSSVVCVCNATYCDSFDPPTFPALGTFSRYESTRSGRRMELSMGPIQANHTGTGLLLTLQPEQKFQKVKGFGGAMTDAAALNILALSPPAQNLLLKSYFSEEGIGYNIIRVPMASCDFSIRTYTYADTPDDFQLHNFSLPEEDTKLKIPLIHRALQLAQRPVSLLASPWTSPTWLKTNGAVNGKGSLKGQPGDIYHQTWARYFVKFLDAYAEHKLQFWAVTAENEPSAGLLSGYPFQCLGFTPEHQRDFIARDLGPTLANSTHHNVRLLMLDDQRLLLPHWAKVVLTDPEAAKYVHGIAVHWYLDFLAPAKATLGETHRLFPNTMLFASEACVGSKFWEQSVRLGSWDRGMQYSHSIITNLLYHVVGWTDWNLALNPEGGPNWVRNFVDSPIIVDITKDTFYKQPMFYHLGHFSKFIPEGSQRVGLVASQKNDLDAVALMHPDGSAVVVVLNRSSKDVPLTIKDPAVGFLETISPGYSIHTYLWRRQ
Outline: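 Normal human glucocerebrosidase (0.2 nM) with blue fluorogenic substrate (80 uM final) in citrate/phosphate pH 5.9 with 10mM sodium taurocholate, 0.01% tween-20; 40 min RT, NaOH/glycine stop; fluorescence Ex 365/Em 440; AC50 from a titration from 0.6 nM upwards.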

[8] = Cell Viability - BJ (AID 421; calls by dose curve;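 also: potency is read from the fitted curve at half-maximal effect; cells exposed to compound for 40 hours at 37 °C before readout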); settings: BJ fibroblast viability, qHTS
Outline: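 Quantitative HTS: ATP depletion in BJ cells after 40 hr compound exposure in complete culture medium, detected with CellTiter-Glo; AC50 from standard Hill fits.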

[9] = Cell Viability - Hek293 (AID 427;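 active = compounds whose dose-response curve shows a full or clear partial loss of cell viability, called from curve shape rather than a numeric limit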;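 also: potency is read from the fitted curve at half-maximal effect; cells exposed to compound for 40 hours at 37 °C before reading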); settings: qHTS
Outline: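 AC50 values derive from Hill-modelled concentration-response of ATP-based luminescence, normalized between DMSO-only and 100 uM tamoxifen controls. Cells were exposed in complete culture medium for 40 hr at 37 °C before detection.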

[10] = Cell Viability - MRC5 (AID 434; calls by dose curve;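 also: potency is read from the fitted curve at half-maximal effect; cells exposed to compound for 40 hours at 37 °C; potency reflects cytotoxicity seen as loss of intracellular ATP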); settings: MRC5 lung fibroblast viability, qHTS
Outline: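 ATP luminescence read-out (CellTiter-Glo, 20 min RT) after 40 hr, 37 °C compound exposure of 1500 MRC5 cells/well. Data normalized to DMSO (basal) and 100 uM tamoxifen (100% inhibition); AC50 from standard Hill equation.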

[11] = Cell Viability - SK-N-SH (AID 435; calls by dose curve;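 also: potency is read from the fitted curve at half-maximal effect; compound exposure lasted 40 h at 37 °C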); settings: SK-N-SH neuroblastoma cell viability qHTS
Outline: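 Cells seeded at 1500 per well and incubated 5 hr at 37 °C. Compound added, then 40 hr at 37 °C. CellTiter-Glo added, 20 min at room temperature, luminescence read.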

[12] = Cell Viability - N2a (AID 540; active = well fitted curve in the direction sought with a large enough effect; an effect the other way counts as inactive or inconclusive;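 also: cells exposed to compound for 40 h at 37 °C; plate controls were DMSO alone for no effect and tamoxifen control for full effect; nearly all actives have a fitted effect of over 45% in size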); settings: N2a mouse neuroblastoma cell viability; activity change, negative = cytotoxicity: at 92.2 µM (top of the series)
Outline: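 Cytotoxicity was scored as loss of cellular ATP in N2a cells, a mouse neuroblastoma line. Compounds are applied in a qHTS concentration series for 40 hr at 37 °C.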

[13] = Cell Viability - HUV-EC-C (AID 542; active = well fitted curve in the direction sought with a large enough effect; an effect the other way counts as inactive or inconclusive; also: % is scaled to controls: 0 for no effect and ±100 for the full control effect; nearly all actives have a fitted effect of over 35% in size)
Outline: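 Cells were seeded at 1000 per well and incubated 5 hr at 37 °C before compound addition. After 40 hr at 37 °C, CellTiter-Glo reagent was added for 20 min and luminescence read. AC50 values came from Hill-equation modelling.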

[14] = Cell Viability - SH-SY5Y (AID 544; active = well fitted curve in the direction sought with a large enough effect; an effect the other way counts as inactive or inconclusive;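 also: 0% = DMSO alone and -100% = 100 µM tamoxifen; nearly all actives have a fitted effect of over 55% in size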); settings: SH-SY5Y neuroblastoma cell viability; viability change, negative = cytotoxic: at 92.2 µM (top of the series)
Outline: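 Cells were plated at 1500 per well and allowed 5 hr at 37 °C. Compounds were added across a concentration range and incubated 40 hr at 37 °C. CellTiter-Glo was added for 20 min at room temperature before luminescence reading.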

[15] = Cell Viability - Renal Proximal Tubule (AID 545; active = well fitted curve in the direction sought with a large enough effect; an effect the other way counts as inactive or inconclusive;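 also: 0% = DMSO only and -100% = 100 µM tamoxifen; nearly all actives have a fitted effect of over 40% in size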)
Outline: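 Cytotoxicity is scored as a concentration-dependent drop in cellular ATP in primary rat renal proximal tubule cells exposed for 40 hr. AC50 derives from Hill modelling.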

[16] = Cell Viability - Mesenchymal (AID 546; active = well fitted curve in the direction sought with a large enough effect; an effect the other way counts as inactive or inconclusive;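 also: cells exposed to compound for 40 hours before reading; 0% = DMSO only and -100% = 100 µM tamoxifen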)
Outline: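 Human renal mesenchymal cells (glomerulus-derived), 1000 cells/well, 5 hr 37 °C pre-incubation; compound 40 hr, 37 °C; CellTiter-Glo, 20 min RT; luminescence; AC50 via Hill equation.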

[17] = Cell Viability - HepG2 (AID 433; calls by dose curve;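 also: potency is read from the fitted curve at half-maximal effect; potency for ATP loss meaning cytotoxicity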); settings: qHTS
Outline: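 Cytotoxicity is scored as loss of intracellular ATP in HepG2 cells exposed to compounds for 40 h. Concentration-response curves, normalized to DMSO and 100 uM tamoxifen, give AC50 values.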

[18] = Cell Viability - NIH 3T3 (AID 541; active = well fitted curve in the direction sought with a large enough effect; an effect the other way counts as inactive or inconclusive; also: nearly all actives have a fitted effect of over 25% in size; also: potency is read from the fitted curve at half-maximal effect;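 as to activity change, negative = cytotoxicity: plate controls were DMSO alone for no effect and tamoxifen positive control for full effect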); settings: NIH 3T3 cell viability, qHTS; activity change, negative = cytotoxicity: at 92.2 µM (top of the series)
Outline: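 Cells seeded at 1000/well, rested 5 hr at 37 °C, then dosed and incubated 40 hr at 37 °C. CellTiter-Glo added, 20 min room temperature, luminescence read. AC50 by Hill fit.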

[19] = Cell Viability - H-4-II-E (AID 543; active = well fitted curve in the direction sought with a large enough effect; an effect the other way counts as inactive or inconclusive; also: % is scaled to controls: 0 for no effect and ±100 for the full control effect; nearly all actives have a fitted effect of over 35% in size)
Outline: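 Cells seeded at 1500 per well and rested 5 hr; compounds added; 40 hr incubation at 37 °C; CellTiter-Glo added, 20 min at room temperature; luminescence read. Hill-equation fits gave AC50.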

CC[N+](CC)(CC)CCOc1cccc(OCC[N+](CC)(CC)CC)c1OCC[N+](CC)(CC)CC
inactive: outcome [1] | activity change, negative = inhibition ([2]; at 17.2 µM (top of the series)) -15.9% | activity change, negative = inhibition ([2]; at 38 µM (top of the series)) -22% | outcome [3] | Potency [4] > 46 µM and > 20.6 µM | Potency [5] > 46 µM and > 20.6 µM | outcome [6]

CN(C)CCC=C1c2ccccc2C=Cc2ccccc21
active: activity change, negative = inhibition ([2]; at 7.69 µM (top of the series)) -78.7%
inactive: Potency [7] > 11.4 µM | outcome [3] | Potency [4] > 46 µM and > 20.6 µM | outcome [6]

COc1ccc(CCN(C)CCCC(C#N)(c2ccc(OC)c(OC)c2)C(C)C)cc1OC (stereo not drawn)
inactive: outcome [1] | Potency [8] > 92 µM | Potency [9] > 92 µM | Potency [10] > 92 µM | Potency [11] > 92 µM | outcome [3] | outcome [6] | activity change, negative = cytotoxicity [12] -16.5% | outcome [13] | Potency [14] | Potency [15] | outcome [16]

CN1C(C(=O)Nc2ccccn2)=C(O)c2ccccc2S1(=O)=O
inactive: outcome [1] | activity change, negative = inhibition ([2]; at 17.2 µM (top of the series)) 9.4% and 2.14% and -3.58% | activity change, negative = inhibition ([2]; at 38 µM (top of the series)) -8.1% | outcome [3] | Potency [4] > 46 µM and > 20.6 µM | outcome [6]

O=c1c(-c2ccc(O)cc2)coc2cc(O)cc(O)c12
active: Potency [18] 25.1 µM | viability change, negative = cytotoxic [14] -86.9%
inactive: outcome [1] | Potency [8] > 92 µM | Potency [9] > 92 µM | Potency [17] > 92 µM | Potency [10] > 92 µM | activity change, negative = inhibition ([2]; at 38 µM (top of the series)) -8.04% | outcome [3] | Potency [4] > 46 µM | outcome [6] | activity change, negative = cytotoxicity [12] 0.0672% | outcome [13]

NC12CC3CC(CC(C3)C1)C2
inactive: outcome [1] | activity change, negative = inhibition ([2]; at 17.2 µM (top of the series)) 5.54% | activity change, negative = inhibition ([2]; at 38 µM (top of the series)) -1.81% | outcome [3] | Potency [4] > 46 µM and > 20.6 µM | outcome [6]

CC(C)Cc1ccc(C(C)C(=O)O)cc1 (stereo not drawn)
inactive: outcome [1] | activity change, negative = inhibition ([2]; at 17.2 µM (top of the series)) -15% | outcome [3] | Potency [4] > 20.6 µM

N[C@@H](Cc1c[nH]c2ccc(O)cc12)C(=O)O
inactive: outcome [1] | Potency [8] > 92 µM | Potency [9] > 92 µM | Potency [17] > 92 µM | Potency [10] > 92 µM | activity change, negative = inhibition ([2]; at 38 µM (top of the series)) -5.52% | outcome [3] | Potency [4] > 46 µM | outcome [6] | activity change, negative = cytotoxicity [12] -0.161% | Potency [18] | outcome [13] | Potency [19] | Potency [15] | outcome [16]
